Results published in publication PMC11062922 (Nature Chemical Biology, 2023).
Read-outs that look alike come from different tables or passages of the source.

Columns and labels:
Design in all cases: species or system human, MV4-11 + K-562 + COLO205 + SK-N-BE2 + OVCAR-8
[1] = system: AURKB; conditions: read-out: apparent Kd, n = 1
[2] = system: DCTPP1; conditions: read-out: apparent Kd; compound concentrations: 100 nM and 1000 nM (sheet 'Samples'), CATDS: 8.7325060780524003E-2; n = 1
[3] = system: DDR2; conditions: read-out: apparent Kd, n = 1
[4] = system: FLT3; conditions: read-out: apparent Kd, n = 1
[5] = system: FLT4; conditions: read-out: apparent Kd, n = 1
[6] = system: PDGFRB; conditions: read-out: apparent Kd; compound concentrations: 100 nM and 1000 nM (sheet 'Samples'), CATDS: 0.111791794909036; n = 1
[7] = system: PI4KB; conditions: read-out: apparent Kd; compound concentrations: 100 nM and 1000 nM (sheet 'Samples'), CATDS: 0.119169210644034; n = 1
[8] = system: PIK3CD; conditions: read-out: apparent Kd, compound concentrations: 100 nM and 1000 nM (sheet 'Samples'), n = 1
[9] = system: TAOK1; conditions: read-out: apparent Kd; compound concentrations: 100 nM and 1000 nM (sheet 'Samples'), CATDS: 9.5219877084068302E-2; n = 1
[10] = system: DDR1; conditions: read-out: apparent Kd, n = 1
[11] = system: EPHA7; conditions: read-out: apparent Kd; compound concentrations:100 nM and 1000 nM (sheet 'Samples'); n = 1
[12] = system: EPHB6; conditions: read-out: apparent Kd; compound concentrations:100 nM and 1000 nM (sheet 'Samples'); n = 1
[13] = system: JAK2; conditions: read-out: apparent Kd; compound concentrations:100 nM and 1000 nM (sheet 'Samples'); n = 1
[14] = system: RET; conditions: read-out: apparent Kd, n = 1
[15] = system: BUB1; conditions: read-out: apparent Kd; compound concentrations: 100 nM and 1000 nM (sheet 'Samples'), CATDS: 0.134254488051117; n = 1
[16] = system: MAPK11; conditions: read-out: apparent Kd; compound concentrations: 100 nM and 1000 nM (sheet 'Samples'), CATDS: 0.164145076514569; n = 1
[17] = system: MAPK14; conditions: read-out: apparent Kd; compound concentrations: 100 nM and 1000 nM (sheet 'Samples'), CATDS: 0.28659928881312002; n = 1
[18] = system: MAPKAPK2; conditions: read-out: apparent Kd; compound concentrations: 100 nM and 1000 nM (sheet 'Samples'), CATDS: 0.18697262000238801; n = 1
[19] = system: AXL; conditions: read-out: apparent Kd; compound concentrations:100 nM and 1000 nM (sheet 'Samples'); n = 1
[20] = system: EIF2AK1; conditions: read-out: apparent Kd; compound concentrations:100 nM and 1000 nM (sheet 'Samples'); n = 1
[21] = system: GALK1; conditions: read-out: apparent Kd; compound concentrations: 100 nM and 1000 nM (sheet 'Samples'), CATDS: 7.3268745996591306E-2; n = 1
[22] = system: LIMK1; conditions: read-out: apparent Kd; compound concentrations: 100 nM and 1000 nM (sheet 'Samples'), CATDS: 8.69066115858768E-2; n = 1
[23] = system: MAP4K5; conditions: read-out: apparent Kd; compound concentrations: 100 nM and 1000 nM (sheet 'Samples'), CATDS: 6.8685970274903196E-2; n = 1
[24] = system: NLK; conditions: read-out: apparent Kd; compound concentrations: 100 nM and 1000 nM (sheet 'Samples'), CATDS: 6.8663594256603303E-2; n = 1
[25] = system: RIPK2; conditions: read-out: apparent Kd; compound concentrations: 100 nM and 1000 nM (sheet 'Samples'), CATDS: 0.16558982732925701; n = 1
[26] = system: ERBB3; conditions: read-out: apparent Kd; compound concentrations:100 nM and 1000 nM (sheet 'Samples'); n = 1
[27] = system: MAP3K1; conditions: read-out: apparent Kd; compound concentrations:100 nM and 1000 nM (sheet 'Samples'); n = 1
[28] = system: ZAK; conditions: read-out: apparent Kd; compound concentrations:100 nM and 1000 nM (sheet 'Samples'); n = 1
[29] = compound concentrations:100 nM and 1000 nM (sheet 'Samples')

## Cn1ccc2ncnc(Oc3ccc(NC(=O)Nc4ccccc4)cc3)c21 [TPKI-69]
[1]; compound concentrations: 100 nM and 1000 nM (sheet 'Samples'), CATDS: 0.138800296841457
  potency estimated from few doses: 695 nM
[2]
  potency estimated from few doses: 2030 nM
[3]; compound concentrations: 100 nM and 1000 nM (sheet 'Samples'), CATDS: 8.3380311484054601E-2
  potency estimated from few doses: 2350 nM
[4]; compound concentrations: 100 nM and 1000 nM (sheet 'Samples'), CATDS: 0.108927417624357
  potency estimated from few doses: 1150 nM
[5]; compound concentrations: 100 nM and 1000 nM (sheet 'Samples'), CATDS: 9.3314690514963106E-2
  potency estimated from few doses: 1680 nM
[6]
  potency estimated from few doses: 1080 nM
[7]
  potency estimated from few doses: 943 nM
[8]; CATDS: 0.38237858605116598
  potency estimated from few doses: 142 nM
[9]
  potency estimated from few doses: 1600 nM

## Nc1ncnc2occ(-c3ccc(NC(=O)Nc4cc(C(F)(F)F)ccc4F)cc3)c12 [GW770249A_KCGS]
[1]; [29]
  potency estimated from few doses: 1400 nM
[10]; [29]
  potency estimated from few doses: 122 nM
[3]; [29]
  potency estimated from few doses: 529 nM
[11]
  potency estimated from few doses: 1760 nM
[12]
  potency estimated from few doses: 1000 nM
[4]; [29]
  potency estimated from few doses: 215 nM
[5]; [29]
  potency estimated from few doses: 114 nM
[13]
  potency estimated from few doses: 871 nM
[14]; [29]
  potency estimated from few doses: 17.1 nM

## Cc1cc(N2CCC(NS(=O)(=O)c3ccc(F)cc3)CC2)nc(Nc2cccc(C#N)c2)n1.O=C(O)C(F)(F)F [GSK1653537A]
[15]
  potency estimated from few doses: 1700 nM
[16]
  potency estimated from few doses: 822 nM
[17]
  potency estimated from few doses: 232 nM
[18]
  potency estimated from few doses: 573 nM
[8]; CATDS: 0.38142915880681
  potency estimated from few doses: 144 nM

## Cc1cccc(CC(=O)N2CCc3c2ccc(-c2cn(C)c4ncnc(N)c24)c3F)n1 [GSK2656157]
[19]
  potency estimated from few doses: 503 nM
[20]
  potency estimated from few doses: 751 nM

## Cc1c2ccc(N(C)c3ccnc(Nc4cccc(S(N)(=O)=O)c4)n3)cc2nn1Cc1ccccc1.Cc1c2ccc(N(C)c3ccnc(Nc4cccc(S(N)(=O)=O)c4)n3)cc2nn1Cc1ccccc1.Cl.Cl [GW787226A]
[1]; compound concentrations: 100 nM and 1000 nM (sheet 'Samples'), CATDS: 8.6866554765288095E-2
  potency estimated from few doses: 941 nM
[10]; compound concentrations: 100 nM and 1000 nM (sheet 'Samples'), CATDS: 9.2997876438350002E-2
  potency estimated from few doses: 776 nM
[5]; compound concentrations: 100 nM and 1000 nM (sheet 'Samples'), CATDS: 0.48274666395287902
  potency estimated from few doses: 35.3 nM
[21]
  potency estimated from few doses: 1650 nM
[22]
  potency estimated from few doses: 940 nM
[23]
  potency estimated from few doses: 2130 nM
[24]
  potency estimated from few doses: 2130 nM
[8]; CATDS: 0.18116624440708201
  potency estimated from few doses: 176 nM
[14]; compound concentrations: 100 nM and 1000 nM (sheet 'Samples'), CATDS: 0.101759373704586
  potency estimated from few doses: 612 nM
[25]
  potency estimated from few doses: 209 nM

## Cl.O=C(Nc1ccc(Oc2ccc3[nH]c(NC(=O)c4ccco4)nc3c2)cc1)Nc1cc(C(F)(F)F)ccc1F [GW683134A_KCGS]
[19]
  potency estimated from few doses: 1640 nM
[26]
  potency estimated from few doses: 1130 nM
[27]
  potency estimated from few doses: 2000 nM
[14]; [29]
  potency estimated from few doses: 498 nM
[28]
  potency estimated from few doses: 2150 nM
